# Records with an inconclusive call do not appear. Calls of active or inactive are those of the source. How the source made its calls, unless noted: active means hit-call score of the fitted dose curve at least 0.9, where 1 is the maximum; inactive means score below 0.9.
# Columns and labels:
# [1] = ATG_SREBP_CIS: Attagene CIS-FACTORIAL HepG2 Assay for human Sterol Regulatory Element Binding (SREBP) (AID 2282962); conditions: HepG2 Attagene cis-factorial SREBP reporter, mRNA; actives raise or lower the signal
# In short: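 HepG2 cells transiently transfected with multiplexed cis-element reporter units report endogenous transcription factor activity. After 24 h of chemical exposure, reporter mRNA was quantified by RT-PCR, 6-FAM labelling, HpaI digestion and capillary electrophoresis; bidirectional fits used DMSO as baseline.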
# [2] = molecular target: Signal transducer and activator of transcription 3 (Homo sapiens) (UniProt P40763); test: ATG_STAT3_CIS: Attagene CIS-FACTORIAL HepG2 Assay for human Signal Transducer and Activator of Transcription 3 (STAT3) (AID 2282963); conditions: HepG2, Attagene cis-factorial STAT3 reporter transcription; actives raise or lower the signal
# Chain of Signal transducer and activator of transcription 3 (Homo sapiens) (P40763 whole entry, looked up): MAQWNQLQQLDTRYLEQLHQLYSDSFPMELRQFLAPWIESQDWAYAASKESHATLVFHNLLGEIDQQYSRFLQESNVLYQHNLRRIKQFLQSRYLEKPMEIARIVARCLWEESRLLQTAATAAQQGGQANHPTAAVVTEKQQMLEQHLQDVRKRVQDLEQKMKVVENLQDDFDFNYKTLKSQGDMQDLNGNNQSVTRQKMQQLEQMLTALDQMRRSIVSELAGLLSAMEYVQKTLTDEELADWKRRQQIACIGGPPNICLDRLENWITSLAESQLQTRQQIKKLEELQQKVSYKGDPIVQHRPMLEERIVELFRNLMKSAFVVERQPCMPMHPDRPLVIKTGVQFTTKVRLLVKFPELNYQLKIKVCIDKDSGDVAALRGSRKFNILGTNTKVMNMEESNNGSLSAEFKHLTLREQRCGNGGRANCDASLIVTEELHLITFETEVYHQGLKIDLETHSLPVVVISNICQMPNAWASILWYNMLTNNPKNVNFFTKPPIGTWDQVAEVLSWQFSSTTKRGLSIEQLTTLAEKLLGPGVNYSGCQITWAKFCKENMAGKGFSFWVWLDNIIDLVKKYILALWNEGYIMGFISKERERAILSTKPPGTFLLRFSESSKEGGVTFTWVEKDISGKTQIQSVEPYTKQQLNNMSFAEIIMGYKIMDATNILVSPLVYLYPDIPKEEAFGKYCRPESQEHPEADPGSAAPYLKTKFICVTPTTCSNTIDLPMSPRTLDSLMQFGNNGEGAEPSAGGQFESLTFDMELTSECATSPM
# In short: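 HepG2 cells transiently transfected with cis-element-driven multiple reporter transcription units; after 24 h chemical exposure, reporter mRNA measured by RT-PCR, 6-FAM primer-extension labelling, HpaI digestion and capillary electrophoresis. Bidirectional fitting versus DMSO baseline.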
# [3] = ATG_TA_CIS: Attagene CIS-FACTORIAL HepG2 Assay for human TA Basal Promoter (AID 2282964); conditions: HepG2 Attagene CIS-factorial TA basal promoter reporter; actives raise or lower the signal
# In short: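 Multiplexed mRNA reporter assay, HepG2, 24 h. Reporter cDNA amplified, 6-FAM primer-extended, HpaI-cut, CE-sized; DMSO = negative control and baseline.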
# [4] = ATG_TAL_CIS: Attagene CIS-FACTORIAL HepG2 Assay for human TAL Basal Promoter (AID 2282966); conditions: HepG2 Attagene cis-factorial TAL promoter reporter; actives raise or lower the signal;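 further: background control endpoint measuring basal TAL promoter reporter mRNA not a specific factor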
# In short: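 HepG2 cells were transiently transfected with promoter-driven multiplexed reporter units and dosed for 24 h. Reporter mRNA was measured by RT-PCR with capillary electrophoresis fluorescence; bidirectional fits used DMSO as baseline, serving as a background control.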
# [5] = ATG_TGFb_CIS: Attagene CIS-FACTORIAL HepG2 Assay for human Transforming Growth Factor (TGF) (AID 2282967); conditions: HepG2 Attagene CIS TGFb reporter, mRNA transcription; actives raise or lower the signal
# In short: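 Transcript-level reporter readout: HepG2 transfectants, 24 h exposure, RNA to cDNA, reporter-specific PCR, fluorescent primer extension, capillary sizing against ROX standards. Gain- or loss-of-signal relative to DMSO.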
# [6] = ATG_VDRE_CIS: Attagene CIS-FACTORIAL HepG2 Assay for human Vitamin D Receptor Element (VDRE) (AID 2282968); conditions: HepG2 VDRE cis-reporter transcription, actives raise or lower the signal
# In short: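 HepG2 cells transiently transfected with cis-element reporter units, dosed 24 h; reporter mRNA measured by RT-PCR, 6-FAM labeling, HpaI digestion and capillary electrophoresis. Activity fitted bidirectionally against DMSO baseline.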
# [7] = molecular target: Nuclear receptor subfamily 1 group I member 3 (Homo sapiens) (UniProt Q14994); test: ATG_CAR_TRANS: Attagene TRANS-FACTORIAL HepG2 Assay for human Constitutive Androstane Receptor (CAR) (AID 2282969; active means hit-call score of the fitted dose curve at least 0.9, where 1 is the maximum;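 further: activators raise reporter mRNA above DMSO so AC50 marks induction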); conditions: HepG2 Attagene TRANS-FACTORIAL CAR reporter
# Chain of Nuclear receptor subfamily 1 group I member 3 (Homo sapiens) (Q14994 whole entry, looked up, the tested form may be a part): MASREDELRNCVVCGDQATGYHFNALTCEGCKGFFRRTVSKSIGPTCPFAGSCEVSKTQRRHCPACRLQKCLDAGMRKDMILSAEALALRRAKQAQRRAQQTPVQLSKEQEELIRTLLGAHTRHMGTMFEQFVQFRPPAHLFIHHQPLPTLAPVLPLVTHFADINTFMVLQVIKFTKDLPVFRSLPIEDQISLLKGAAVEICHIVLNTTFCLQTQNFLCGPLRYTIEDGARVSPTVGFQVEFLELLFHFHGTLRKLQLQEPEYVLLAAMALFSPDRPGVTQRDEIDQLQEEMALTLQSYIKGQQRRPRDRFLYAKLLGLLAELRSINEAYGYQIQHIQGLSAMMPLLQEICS
# In short: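 HepG2 cells transiently transfected with multiplexed GAL4-UAS reporter units expressing chimeric NR-Gal4 proteins; compound exposure 24 h. Reporter mRNA measured by RT-PCR, 6-FAM labelling, HpaI digestion and capillary electrophoresis; gain-of-signal fitted against DMSO baseline.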
# [8] = molecular target: Estrogen receptor (Homo sapiens) (UniProt P03372); test: ATG_ERa_TRANS: Attagene TRANS-FACTORIAL HepG2 Assay for human Estrogen Receptor alpha (ERa) (AID 2282970; active means hit-call score of the fitted dose curve at least 0.9, where 1 is the maximum); conditions: HepG2 Attagene TRANS ERa GAL4 reporter, mRNA
# Chain of Estrogen receptor (Homo sapiens) (P03372 whole entry, looked up, the tested form may be a part): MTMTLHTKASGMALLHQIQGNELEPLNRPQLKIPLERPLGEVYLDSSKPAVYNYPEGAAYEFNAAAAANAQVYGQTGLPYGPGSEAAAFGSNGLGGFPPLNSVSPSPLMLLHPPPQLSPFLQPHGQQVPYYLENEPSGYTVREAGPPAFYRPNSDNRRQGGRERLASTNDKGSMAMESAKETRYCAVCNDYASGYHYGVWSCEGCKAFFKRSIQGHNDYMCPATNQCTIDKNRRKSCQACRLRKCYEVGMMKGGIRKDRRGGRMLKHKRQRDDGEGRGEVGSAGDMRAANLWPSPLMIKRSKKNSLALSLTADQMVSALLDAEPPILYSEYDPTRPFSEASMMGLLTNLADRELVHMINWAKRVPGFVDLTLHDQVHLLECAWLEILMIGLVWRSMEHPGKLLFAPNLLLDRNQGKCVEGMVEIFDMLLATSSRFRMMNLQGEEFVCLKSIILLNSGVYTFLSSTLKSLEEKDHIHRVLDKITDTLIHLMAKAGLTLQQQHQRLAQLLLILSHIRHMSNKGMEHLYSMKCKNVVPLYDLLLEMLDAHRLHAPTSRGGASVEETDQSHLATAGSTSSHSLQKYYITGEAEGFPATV
# In short: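 HepG2 cells transiently transfected with multiplexed GAL4-UAS reporter units; ERa activity read via exogenous chimeric NR-Gal4 protein. After 24 hour compound exposure, reporter mRNA measured by RT-PCR with 6-FAM labelling and capillary electrophoresis; gain-of-signal fitted relative to DMSO.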
# [9] = molecular target: X-box-binding protein 1 (Homo sapiens) (UniProt P17861); test: ATG_Xbp1_CIS: Attagene CIS-FACTORIAL HepG2 Assay for human X-box Binding Protein 1 (XBP1) (AID 2282972); conditions: HepG2 XBP1 cis-element reporter, Attagene multiplex; actives raise or lower the signal
# Chain of X-box-binding protein 1 (Homo sapiens) (P17861 whole entry, looked up): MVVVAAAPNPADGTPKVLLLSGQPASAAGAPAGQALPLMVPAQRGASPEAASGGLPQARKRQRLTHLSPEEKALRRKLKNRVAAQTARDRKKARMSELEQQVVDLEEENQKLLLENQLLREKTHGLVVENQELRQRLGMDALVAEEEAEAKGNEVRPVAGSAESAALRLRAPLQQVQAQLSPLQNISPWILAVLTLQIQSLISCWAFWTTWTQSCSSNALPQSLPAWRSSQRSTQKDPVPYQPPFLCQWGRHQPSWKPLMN
# In short: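 HepG2 cells transiently transfected with cis-regulated multiple reporter transcription units; endogenous transcription factor activity measured 24 hours after chemical dosing. Reporter mRNA quantified by RT-PCR, 6-FAM primer extension, HpaI digestion and capillary electrophoresis; bidirectional fitting versus DMSO.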
# [10] = molecular target: Bile acid receptor (Homo sapiens) (UniProt Q96RI1); test: ATG_FXR_TRANS: Attagene TRANS-FACTORIAL HepG2 Assay for Farnesoid X Receptor (FXR) (AID 2282979; active means hit-call score of the fitted dose curve at least 0.9, where 1 is the maximum;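 further: hits raise reporter mRNA above DMSO so AC50 marks FXR activation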); conditions: HepG2 Attagene TRANS FXR-GAL4 reporter transcription
# Chain of Bile acid receptor (Homo sapiens) (Q96RI1 whole entry, looked up, the tested form may be a part): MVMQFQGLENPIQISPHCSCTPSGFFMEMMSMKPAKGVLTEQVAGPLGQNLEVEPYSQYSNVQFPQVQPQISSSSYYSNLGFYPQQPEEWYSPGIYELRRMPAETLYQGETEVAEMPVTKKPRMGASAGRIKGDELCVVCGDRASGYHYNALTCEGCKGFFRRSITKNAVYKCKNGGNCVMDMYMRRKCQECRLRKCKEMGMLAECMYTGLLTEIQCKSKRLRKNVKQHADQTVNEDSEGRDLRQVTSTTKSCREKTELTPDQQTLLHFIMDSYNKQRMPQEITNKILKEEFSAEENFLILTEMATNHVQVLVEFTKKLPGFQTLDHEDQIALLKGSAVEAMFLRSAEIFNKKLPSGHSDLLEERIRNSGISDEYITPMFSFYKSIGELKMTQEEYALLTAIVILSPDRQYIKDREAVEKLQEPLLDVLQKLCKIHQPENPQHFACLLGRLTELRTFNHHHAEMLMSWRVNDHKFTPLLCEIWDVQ
# In short: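 HepG2 cells transiently transfected with reporter constructs in which a chimeric FXR-GAL4 protein drives a GAL4-UAS reporter; 24 h compound exposure. Reporter mRNA measured by RT-PCR, FAM labelling, HpaI digestion and capillary electrophoresis; gain-of-signal versus DMSO.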
# [11] = molecular target: Oxysterols receptor LXR-alpha (Homo sapiens) (UniProt Q13133); test: ATG_LXRa_TRANS: Attagene TRANS-FACTORIAL HepG2 Assay for human Liver X Receptor alpha (LXRa) (AID 2282980; active means hit-call score of the fitted dose curve at least 0.9, where 1 is the maximum); conditions: HepG2 Attagene TRANS reporter, LXRa transactivation
# Chain of Oxysterols receptor LXR-alpha (Homo sapiens) (Q13133 whole entry, looked up, the tested form may be a part): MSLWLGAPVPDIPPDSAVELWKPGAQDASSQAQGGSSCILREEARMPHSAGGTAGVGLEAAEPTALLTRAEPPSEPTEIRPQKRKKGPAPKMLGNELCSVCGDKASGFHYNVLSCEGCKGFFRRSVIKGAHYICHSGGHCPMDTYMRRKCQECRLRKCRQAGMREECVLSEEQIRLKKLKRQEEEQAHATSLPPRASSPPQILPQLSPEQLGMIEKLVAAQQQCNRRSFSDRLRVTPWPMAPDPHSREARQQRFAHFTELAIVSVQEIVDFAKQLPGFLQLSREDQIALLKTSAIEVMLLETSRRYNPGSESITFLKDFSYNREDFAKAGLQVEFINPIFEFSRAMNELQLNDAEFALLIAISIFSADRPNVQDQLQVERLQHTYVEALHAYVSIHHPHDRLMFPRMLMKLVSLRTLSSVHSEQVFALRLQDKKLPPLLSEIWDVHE
# In short: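 HepG2 cells were transiently transfected with multiplexed reporter units driven by chimeric LXRa–GAL4 fusion proteins, then dosed for 24 h. Reporter mRNA was quantified by RT-PCR, fluorescent labelling and capillary electrophoresis; gain of signal fitted against DMSO baseline.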
# [12] = ATG_TCF_b_cat_CIS: Attagene CIS-FACTORIAL HepG2 Assay for human T-Cell-Factor with beta-catenin (TCF/b-cat) (AID 2282965); conditions: HepG2 TCF/beta-catenin cis-reporter transcription, actives raise or lower the signal
# In short: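 Using capillary electrophoresis as the read-out, labelled reporter cDNA fragments from transiently transfected HepG2 were sized and quantified. Exposure lasted 24 hours; activity in either direction was referenced to DMSO.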
# [13] = ATG_GAL4_TRANS: Attagene TRANS-FACTORIAL HepG2 Assay for GAL4 (Internal Marker) (AID 2282976; active means hit-call score of the fitted dose curve at least 0.9, where 1 is the maximum); conditions: HepG2 Attagene TRANS GAL4 internal marker reporter
# In short: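 HepG2 cells transiently transfected with multiplexed GAL4-UAS reporter constructs were dosed for 24 h. Reporter mRNA was measured by RT-PCR, 6-FAM primer extension, HpaI digestion and capillary electrophoresis, and gain of signal was fitted relative to DMSO.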
# [14] = molecular target: Transcription factor Sp1 (Homo sapiens) (UniProt P08047); test: ATG_Sp1_CIS: Attagene CIS-FACTORIAL HepG2 Assay for human Specificity Protein 1 (Sp1) (AID 2282961); conditions: HepG2 Sp1 cis-reporter transcription, actives raise or lower the signal
# Chain of Transcription factor Sp1 (Homo sapiens) (P08047 whole entry, looked up): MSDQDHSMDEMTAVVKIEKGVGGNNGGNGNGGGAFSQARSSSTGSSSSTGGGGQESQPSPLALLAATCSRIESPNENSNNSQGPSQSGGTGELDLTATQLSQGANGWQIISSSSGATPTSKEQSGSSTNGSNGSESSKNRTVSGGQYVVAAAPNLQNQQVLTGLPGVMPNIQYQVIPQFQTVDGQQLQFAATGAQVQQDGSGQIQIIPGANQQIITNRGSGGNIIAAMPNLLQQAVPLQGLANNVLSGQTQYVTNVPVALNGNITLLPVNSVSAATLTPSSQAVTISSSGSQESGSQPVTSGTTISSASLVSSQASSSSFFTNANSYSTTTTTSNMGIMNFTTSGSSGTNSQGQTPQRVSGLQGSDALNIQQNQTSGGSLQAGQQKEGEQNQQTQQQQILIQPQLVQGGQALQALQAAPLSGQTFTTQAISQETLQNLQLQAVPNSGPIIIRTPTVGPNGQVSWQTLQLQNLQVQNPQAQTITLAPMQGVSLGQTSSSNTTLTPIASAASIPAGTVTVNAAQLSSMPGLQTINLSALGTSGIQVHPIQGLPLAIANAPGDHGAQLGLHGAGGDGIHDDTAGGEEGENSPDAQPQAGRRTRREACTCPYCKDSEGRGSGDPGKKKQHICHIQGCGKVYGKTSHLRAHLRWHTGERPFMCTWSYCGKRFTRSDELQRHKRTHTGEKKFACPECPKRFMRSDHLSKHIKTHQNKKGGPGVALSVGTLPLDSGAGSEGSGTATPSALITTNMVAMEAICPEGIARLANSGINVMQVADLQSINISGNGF
# In short: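 HepG2 cells transiently transfected with multiplexed cis-regulated reporter constructs, chemical exposure 24 h. Reporter mRNA quantified by RT-PCR with capillary electrophoresis; bidirectional fit relative to DMSO.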
# [15] = molecular target: Glucocorticoid receptor (Homo sapiens) (UniProt P04150); test: ATG_GR_TRANS: Attagene TRANS-FACTORIAL HepG2 Assay for human Glucocorticoid Receptor (GR) (AID 2282978; active means hit-call score of the fitted dose curve at least 0.9, where 1 is the maximum;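 further: activators score as hits since higher reporter transcript over DMSO is fitted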); conditions: HepG2 Attagene TRANS GR reporter, mRNA transcription
# Chain of Glucocorticoid receptor (Homo sapiens) (P04150 whole entry, looked up, the tested form may be a part): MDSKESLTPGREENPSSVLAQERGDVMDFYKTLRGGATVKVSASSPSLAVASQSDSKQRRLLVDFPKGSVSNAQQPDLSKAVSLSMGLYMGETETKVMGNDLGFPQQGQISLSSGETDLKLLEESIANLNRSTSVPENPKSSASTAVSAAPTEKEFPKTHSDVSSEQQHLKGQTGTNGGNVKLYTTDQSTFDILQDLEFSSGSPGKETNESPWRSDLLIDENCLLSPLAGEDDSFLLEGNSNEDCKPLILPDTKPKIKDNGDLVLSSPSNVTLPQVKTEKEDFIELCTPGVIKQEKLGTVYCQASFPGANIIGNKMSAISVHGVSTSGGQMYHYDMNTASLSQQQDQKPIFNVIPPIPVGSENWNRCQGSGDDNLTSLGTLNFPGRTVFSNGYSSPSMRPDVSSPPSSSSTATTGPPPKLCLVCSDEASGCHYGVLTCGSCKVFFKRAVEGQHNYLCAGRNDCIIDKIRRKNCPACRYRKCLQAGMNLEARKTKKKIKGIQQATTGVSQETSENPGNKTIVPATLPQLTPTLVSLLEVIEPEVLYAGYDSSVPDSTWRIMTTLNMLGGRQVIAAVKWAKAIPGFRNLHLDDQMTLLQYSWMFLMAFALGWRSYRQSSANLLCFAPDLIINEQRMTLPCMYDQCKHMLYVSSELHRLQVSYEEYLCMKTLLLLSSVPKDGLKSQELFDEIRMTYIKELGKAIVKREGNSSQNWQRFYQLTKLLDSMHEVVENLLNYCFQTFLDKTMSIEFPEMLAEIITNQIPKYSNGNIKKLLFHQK
# In short: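 HepG2 cells transiently transfected with GAL4-UAS reporter units and exogenous GR-Gal4 chimera, dosed 24 h. Reporter mRNA by RT-PCR, FAM labeling, HpaI digest and capillary electrophoresis; gain-of-signal fit versus DMSO.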
# [16] = ATG_M_19_TRANS: Attagene TRANS-FACTORIAL HepG2 Assay for M19 Transcription Factor (Internal Marker) (AID 2282974; active means hit-call score of the fitted dose curve at least 0.9, where 1 is the maximum); conditions: HepG2 Attagene TRANS-FACTORIAL M19 internal marker reporter
# In short: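 HepG2 transiently transfected with GAL4-UAS multiplex reporter constructs, exposed 24 h; reporter RNA quantified by RT-PCR, 6-FAM labeling, HpaI digestion and capillary electrophoresis; internal background marker fitted upward versus DMSO.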
# [17] = molecular target: Estrogen-related receptor gamma (Homo sapiens) (UniProt P62508); test: ATG_ERRg_TRANS: Attagene TRANS-FACTORIAL HepG2 Assay for human Estrogen-Related Receptor gamma (ERRg) (AID 2282977; active means hit-call score of the fitted dose curve at least 0.9, where 1 is the maximum;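 further: hits increase reporter signal over DMSO so potencies reflect activators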); conditions: HepG2 Attagene TRANS reporter, ERRg transactivation
# Chain of Estrogen-related receptor gamma (Homo sapiens) (P62508 whole entry, looked up, the tested form may be a part): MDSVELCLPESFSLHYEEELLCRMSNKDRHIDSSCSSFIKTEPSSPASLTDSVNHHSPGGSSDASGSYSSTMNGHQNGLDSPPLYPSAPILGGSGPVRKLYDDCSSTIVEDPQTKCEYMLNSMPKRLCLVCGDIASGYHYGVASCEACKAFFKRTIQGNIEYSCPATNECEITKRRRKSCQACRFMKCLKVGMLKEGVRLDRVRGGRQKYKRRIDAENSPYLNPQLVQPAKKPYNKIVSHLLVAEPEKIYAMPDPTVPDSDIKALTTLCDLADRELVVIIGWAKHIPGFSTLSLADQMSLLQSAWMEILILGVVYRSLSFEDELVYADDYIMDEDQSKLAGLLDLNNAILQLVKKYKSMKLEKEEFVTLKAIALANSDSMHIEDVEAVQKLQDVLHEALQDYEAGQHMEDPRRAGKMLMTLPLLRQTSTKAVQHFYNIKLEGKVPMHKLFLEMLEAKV
# In short: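 Transient HepG2 transfectants, 24 h compound exposure, GAL4-UAS reporter mRNA by RT-PCR/6-FAM labelling/capillary electrophoresis; positive direction vs DMSO.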
smiles,measurement,setting,value
Cc1ccc2nc3sc(=O)sc3nc2c1,outcome,[1],inactive
same,outcome,[2],inactive
same,AC50,[3],43.9 µM (active)
same,outcome,[4],inactive
same,outcome,[5],inactive
same,AC50,[6],14.3 µM (active)
same,outcome,[7],inactive
same,outcome,[8],inactive
same,AC50,[9],6.96 µM (active)
same,outcome,[10],inactive
same,outcome,[11],inactive
CCCCN(CCCCO)N=O,outcome,[1],inactive
same,outcome,[2],inactive
same,outcome,[3],inactive
same,outcome,[12],inactive
same,outcome,[4],inactive
same,outcome,[5],inactive
same,outcome,[6],inactive
same,outcome,[7],inactive
same,AC50,[8],8.41 µM (active)
same,outcome,[9],inactive
same,outcome,[13],inactive
C[As+](C)(C)CC(=O)[O-],outcome,[14],inactive
same,outcome,[1],inactive
same,outcome,[2],inactive
same,outcome,[3],inactive
same,outcome,[12],inactive
same,outcome,[4],inactive
same,outcome,[5],inactive
same,outcome,[6],inactive
same,outcome,[13],inactive
same,outcome,[15],inactive
CCCCCCCCBr,outcome,[2],inactive
same,outcome,[3],inactive
same,outcome,[12],inactive
same,outcome,[4],inactive
same,outcome,[5],inactive
same,outcome,[9],inactive
same,outcome,[16],inactive
same,outcome,[13],inactive
same,outcome,[15],inactive
same,outcome,[10],inactive
same,outcome,[11],inactive
CC(C)CP(=S)(S)CC(C)C,outcome,[14],inactive
same,outcome,[1],inactive
same,outcome,[2],inactive
same,outcome,[3],inactive
same,outcome,[12],inactive
same,outcome,[4],inactive
same,outcome,[5],inactive
same,outcome,[7],inactive
same,outcome,[8],inactive
same,outcome,[9],inactive
same,outcome,[13],inactive
same,outcome,[15],inactive
C#C[C@]1(O)CC[C@H]2[C@@H]3CCC4=CC(=O)CC[C@]4(C)[C@H]3CC[C@@]21C,outcome,[14],inactive
same,outcome,[1],inactive
same,outcome,[2],inactive
same,outcome,[3],inactive
same,outcome,[12],inactive
same,outcome,[4],inactive
same,outcome,[5],inactive
same,outcome,[9],inactive
same,outcome,[11],inactive
CCC[CH2][Sn]([CH2]CCC)([CH2]CCC)[CH2]CCC,AC50,[14],9.76 µM (active)
same,AC50,[1],2.82 µM (active)
same,AC50,[2],11.1 µM (active)
same,AC50,[12],15.3 µM (active)
same,outcome,[4],inactive
same,outcome,[5],inactive
same,outcome,[9],inactive
same,outcome,[16],inactive
same,outcome,[15],inactive
same,outcome,[10],inactive
same,outcome,[11],inactive
OCC(c1ccc(Cl)cc1)c1ccc(Cl)cc1,AC50,[14],53.2 µM (active)
same,AC50,[1],60.9 µM (active)
same,outcome,[2],inactive
same,AC50,[3],60.7 µM (active)
same,outcome,[12],inactive
same,outcome,[4],inactive
same,outcome,[5],inactive
same,outcome,[8],inactive
same,AC50,[9],56.3 µM (active)
same,outcome,[10],inactive
CS(=O)(=O)c1ccc(C(=O)C2C(=O)CCCC2=O)c(Cl)c1COCC(F)(F)F,outcome,[14],inactive
same,outcome,[1],inactive
same,outcome,[2],inactive
same,outcome,[4],inactive
same,outcome,[5],inactive
same,outcome,[6],inactive
same,outcome,[7],inactive
same,outcome,[8],inactive
same,outcome,[9],inactive
same,outcome,[16],inactive
same,outcome,[13],inactive
same,outcome,[17],inactive
same,outcome,[11],inactive

# From PubChem BioAssay (EPA / NIEHS)
